High-throughput results from PubChem.
USP2a block: USP2a (human) protease inhibition. USP2 core, Ub-CHOP2 coupled fluorogenic reporter, 485/531. 330,000 tested, 0.01% active. Potency, µM (doses to about 38.3 µM), usual class: inhibitors. O75604
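Deubiquitinase activity read as fluorescence (485/531 nm) after Ub-CHOP2 cleavage activates the enterokinase reporter on its substrate; USP2 core 10nM, Ub-CHOP2 and substrate 25nM each, 30min compound preincubation then 60min RT; data normalized to NEM, curves fitted.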
ClpP mod: qHTS Assay for Activators of ClpP | 340,000 tested, 1.9% active | Potency, µM (highest dose often 57.5 µM) | purified B. subtilis ClpP, FRET peptide cleavage, 20 min | AID 651965, 2013 | ATP-dependent Clp protease proteolytic subunit (Bacillus subtilis (strain 168)), P80244; active = well fitted falling curve with a large enough effect; inconclusive = small, poorly fitted or top-dose-only effect; inactive = no such curve, though single readings can be large or run the other way; also: the source files actives as falling curves though it sought activators and does not explain the sign; nearly all actives have a fitted effect of over 65% in size
Target sequence (P80244 whole entry, looked up): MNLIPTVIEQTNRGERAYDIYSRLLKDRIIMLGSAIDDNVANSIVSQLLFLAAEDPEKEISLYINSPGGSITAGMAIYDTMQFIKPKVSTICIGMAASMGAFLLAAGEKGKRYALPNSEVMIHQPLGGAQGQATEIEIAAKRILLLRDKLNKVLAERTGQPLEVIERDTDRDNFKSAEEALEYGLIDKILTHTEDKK
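Purified B. subtilis ClpP, 10 microg/mL final in Tris/HCl pH8 with KCl, BSA, glycerol and Tween-20, cleaved an Abz/nitrotyrosine-quenched decapeptide. Fluorescence (ex 320, em 430) was read at 0 and 20 min at room temperature. Delta was normalized to 5.8 microM ADEP and DMSO/no-enzyme controls.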
Eya2 inh: Eya2 (human) phosphatase inhibition; Potency, µM (highest dose often 76.9 µM), most hits filed as inhibitors; recombinant Eya2, OMFP fluorescence dephosphorylation (OMFP is methylfluorescein phosphate); AID 488837; O00167; 330,000 tested, 0.006% active
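Eya2 protein (added as 0.2 uM solution) was preincubated with compound for 10 min at ambient temperature in 50 mM HEPES pH 7.5, 50 mM NaCl, 5 uM MgCl2, 0.05% BSA, 1 mM DTT. OMFP (added at 50 uM) then reacted 10 min; fluorescence read at 485/525 nm.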
GALK inhibitor: inhibitors of human galactokinase; P51570; Purified GALK, Kinase-Glo residual ATP luminescence; Potency, µM (top dose mostly 57.5 µM), hits mostly inhibitors; 270,000 tested, 0.007% active
Target sequence (P51570 whole entry, looked up): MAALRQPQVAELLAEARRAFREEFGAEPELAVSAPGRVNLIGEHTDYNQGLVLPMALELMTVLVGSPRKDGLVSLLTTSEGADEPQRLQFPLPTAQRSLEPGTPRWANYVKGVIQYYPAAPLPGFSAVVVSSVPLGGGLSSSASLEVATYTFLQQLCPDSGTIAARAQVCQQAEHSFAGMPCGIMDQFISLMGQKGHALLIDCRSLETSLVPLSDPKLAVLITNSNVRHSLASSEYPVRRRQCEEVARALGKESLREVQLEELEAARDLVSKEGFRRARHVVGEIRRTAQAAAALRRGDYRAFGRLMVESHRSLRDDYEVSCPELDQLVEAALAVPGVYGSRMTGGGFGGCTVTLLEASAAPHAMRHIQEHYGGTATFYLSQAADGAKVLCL
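Galactose (100 uM) and ATP (35 uM) were turned over by 5 nM GALK for 1 h at RT. Kinase-Glo Plus then converted the remaining ATP into a luminescent signal.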
Numbers stand for hits; [ ] = remark or other dose. The entries come from a sample that favours hits as a whole. Unless noted, calls follow the shape of the dose curve; as a rule, active = well fitted inhibition curve with a large enough effect; inconclusive = small, poorly fitted or top-dose-only effect, or effect the other way; inactive = flat fitted curve, though single readings scatter.

C=CCNC(=O)CSc1ncc2c(n1)-c1c(csc1SC)CC2 was read as USP2a block inactive, ClpP mod 32µM and Eya2 inh inactive.
CCCCn1c(NC(=O)c2ccc(Br)o2)c(S(=O)(=O)c2ccccc2)c2nc3ccccc3nc21 was read as USP2a block inactive, ClpP mod inactive, Eya2 inh inactive and GALK inhibitor inactive.
`Cc1c(NC(=O)c2ccc(F)cc2)c(=O)n(-c2ccccc2)n1C` gave USP2a block inactive, ClpP mod inactive, Eya2 inh inactive and GALK inhibitor inactive.
Screening Cn1cc(-c2nnc(-c3ccccc3)o2)c2ccccc21 returned USP2a block inactive, ClpP mod 14µM, Eya2 inh inactive and GALK inhibitor inactive.
For Cc1ccc2[nH]c(=O)c(CNC(C)(C)C)cc2c1 the results were USP2a block inactive, ClpP mod 14µM, Eya2 inh inactive and GALK inhibitor inactive.
For CCCCCn1c(N)c(C#N)c2nc3ccccc3nc21 the results were USP2a block inactive, ClpP mod inconclusive, Eya2 inh inactive and GALK inhibitor inactive.
Cc1ccc(C(=O)c2cc([N+](=O)[O-])ccc2N2CCN(C)CC2)cc1 was read as USP2a block inactive, ClpP mod inactive and Eya2 inh inactive.
For CC1CCN(S(=O)(=O)c2ccc(NC(=O)c3ccncc3)cc2)CC1 the results were USP2a block inactive, ClpP mod inactive, Eya2 inh inactive and GALK inhibitor inactive.
For CNC(=O)/C(C#N)=C/c1c(N2CC(C)OC(C)C2)nc2ccccn2c1=O (stereo not given) the results were USP2a block inactive, ClpP mod 28µM, Eya2 inh inactive and GALK inhibitor inactive.
Screening O=C(CNC(=O)c1ccc2c(c1)OCO2)Nc1ncccc1O returned USP2a block inactive and Eya2 inh inactive.
Screening Cc1ccc2cc(C(c3nnnn3C3CCCC3)N3CCOCC3)c(=O)[nH]c2c1C (stereo not given) returned USP2a block inactive, ClpP mod inconclusive, Eya2 inh inactive and GALK inhibitor inactive.
For COC(=O)c1[nH]c2ccc(Cl)cc2c1NC(=O)Oc1ccccc1 the results were USP2a block inactive, ClpP mod 10µM, Eya2 inh inactive and GALK inhibitor inactive.
Screening Cc1ccc(/C=c2\sc3nc(-c4cccnc4)nn3c2=O)cc1 returned USP2a block inactive, ClpP mod 14.1µM, Eya2 inh inactive and GALK inhibitor inactive.
Screening CC(=O)Oc1ccc(C2OC(=O)c3ccccc3N2C(C)=O)cc1 (stereo not given) returned USP2a block inactive, ClpP mod 25µM, Eya2 inh inactive and GALK inhibitor inactive.
Screening O=C(O)CCCCCn1c(SCC(=O)c2ccc(O)c(O)c2)nc2ccsc2c1=O returned USP2a block inactive, ClpP mod 7.94µM and Eya2 inh inactive.
`Cc1cc(C)cc(OCC(=O)Nc2cccc(-c3nnc(-c4ccco4)o3)c2)c1` gave USP2a block inactive, ClpP mod 32µM, Eya2 inh inactive and GALK inhibitor inactive.
Screening Cc1ccc(-n2nc3ccc(NC(=O)/C=C/c4ccco4)cc3n2)cc1 returned USP2a block inactive, ClpP mod 28.2µM, Eya2 inh inactive and GALK inhibitor inactive.
Cc1ccc(C)c(S(=O)(=O)c2c(N)n(/N=C/c3ccco3)c3nc4ccccc4nc23)c1 was read as USP2a block inconclusive, ClpP mod 7.9µM, Eya2 inh inactive and GALK inhibitor inactive.
Cc1ccc(-c2cc(C(F)(F)F)n3nc(-c4ccc(Cl)cc4)cc3n2)cc1 was read as ClpP mod inactive.
Cc1ccc(-n2nnnc2SCc2nc3sc(C)c(C)c3c(=O)[nH]2)cc1 was read as USP2a block inactive, ClpP mod 3.5µM, Eya2 inh inactive and GALK inhibitor inactive.
Screening CCc1ccccc1N(CC)C(=O)c1cc2c(s1)-c1ccccc1SC2 returned ClpP mod 14µM.
For CCCc1ccc2oc(C(=O)N3CCC(COC)C3)c(C)c2c1 (stereo not given) the results were USP2a block inactive, ClpP mod inactive, Eya2 inh inactive and GALK inhibitor inactive.
For Cc1ccc(NC(=O)c2ccc(NC(=O)N3CCSc4ncccc43)cc2)c(Cl)c1 the results were ClpP mod 28µM.
`N#Cc1ccc(Oc2ccc(-c3nc4ccccc4nc3-c3ccccc3)cc2)cc1C#N` gave USP2a block inactive, ClpP mod inconclusive, Eya2 inh inactive and GALK inhibitor inactive.
For CCOC(=O)N1CCN(c2ncnc3c2[nH]c2ccc(OC)cc23)CC1 the results were USP2a block inactive, ClpP mod 25µM, Eya2 inh inactive and GALK inhibitor inactive.
For COc1cc2c(cc1OC)-c1cc(NC3CCCC3)nc(=O)n1CC2 the results were USP2a block inactive, ClpP mod 32µM, Eya2 inh inactive and GALK inhibitor inactive.
For CC1CCN(S(=O)(=O)c2cccc(-c3cn4cc(Cl)ccc4n3)c2)CC1 the results were USP2a block inactive, ClpP mod 35µM, Eya2 inh inactive and GALK inhibitor inactive.
CN1C[C@@H]2C(c3ccccc3)C3(c4ccc(C#N)cc4)CC2(C3)[C@H]1c1ccccc1 (stereo not given in full) was read as USP2a block inactive, ClpP mod inactive, Eya2 inh inactive and GALK inhibitor inactive.
`CCC(=O)N1CCc2cc(Br)cc(S(=O)(=O)CCC(=O)Nc3ccc(C)c(C)c3)c21` gave ClpP mod inactive.
`O=C(CSc1nnnn1-c1ccc(F)cc1)c1ccc(O)c(O)c1` gave USP2a block 5.62µM, Eya2 inh inactive and GALK inhibitor inactive.
COC(=O)c1sc(-c2ccccc2)cc1NC(=O)Nc1ccccc1Cl was read as ClpP mod inactive.
Screening O=C(O)c1cc(-c2ccc3c(c2)OCO3)nc2ccccc12 returned USP2a block inactive, ClpP mod inactive, Eya2 inh inactive[15.4 µM] and GALK inhibitor inactive.
Cc1ccnc(NC(=O)c2ccc(NS(=O)(=O)/C=C/c3ccccc3)cc2)c1 was read as USP2a block inactive, ClpP mod 28µM and Eya2 inh inactive.
Screening O=C(O)c1cccc(NC(=S)NC(=O)c2ccc3ccccc3c2)c1 returned USP2a block inactive, ClpP mod inactive, Eya2 inh inactive and GALK inhibitor inactive.
`N#C/C(=C/c1ccc(N2CCCCCC2)o1)c1ccc(F)cc1` gave ClpP mod 31.6µM.
Screening Cc1ccc(CNC(=O)c2ccc3c(c2)NC(=O)C(CS(=O)(=O)Cc2cccc(F)c2)N3)cc1 (stereo not given) returned ClpP mod inactive.
CCCCn1cc2c(c1-c1cccc(C)c1)c(=O)n(C)c(=O)n2C was read as USP2a block inactive, ClpP mod inactive, Eya2 inh inactive and GALK inhibitor inactive.
For CCN1/C(=C/c2ccc3cc(C)ccc3[n+]2C)Sc2ccc3sccc3c21 the results were USP2a block inactive, ClpP mod inactive, Eya2 inh inactive and GALK inhibitor inactive.
COc1ccc2oc(=O)c(-c3nnc(N)s3)cc2c1 was read as USP2a block inactive, Eya2 inh inactive and GALK inhibitor inactive.
